# Reference: paper PMC9838217, “Structure of SALL4 zinc finger domain reveals link between AT-rich DNA binding and Okihiro syndrome”
# Positions count from the first letter of the chain named.
# Legend:
# Assay in all cases: HT-SELEX; high values mean tight binding
# Conditions in all cases: protein: recombinant; vector His6-GST; dsDNA, one strand shown
# [1] = target: T1, SALL4 ZFC4 R900W (HT-SELEX) (Mus musculus, UniProt Q8BX22 870-940, R900W)
# T1 sequence: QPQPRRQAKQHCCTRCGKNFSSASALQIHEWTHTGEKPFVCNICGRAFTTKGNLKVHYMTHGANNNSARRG
# How it was run: (§1)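 Residues 870–940 of mouse SALL4, forming zinc finger cluster 4, were expressed recombinantly, purified, and 1 µg was incubated with library DNA (1.5 µg first cycle, 200 ng later) in 100 µl of 10 mM Tris–HCl pH 7.5, 50 mM NaCl, poly(dI-dC) and DTT for 10 min at room temperature. Washed Ni2+ bead-captured complexes were PCR-amplified and reselected for up to 6 cycles in triplicate, and the products were sequenced on MiSeq and scanned for 6-mers. Binding signal is the fold change in each canonical k-mer's read fraction compared with the initial random library.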
# [2] = target: T2, SALL4 ZFC4 G921D (HT-SELEX) (Mus musculus, UniProt Q8BX22 870-940, G921D)
# T2 sequence: T1 sequence with W31R, G52D
# How it was run: as §1
# SALL4 ZFC4 WT (HT-SELEX) = target: T3, SALL4 ZFC4 WT (HT-SELEX) (Mus musculus, UniProt Q8BX22 870-940)
# T3 sequence: T1 sequence with W31R
# How it was run: as §1
Sequence,binding signal [1] [fold-change vs cycle 0],binding signal [2] [fold-change vs cycle 0],binding signal (SALL4 ZFC4 WT (HT-SELEX)) [fold-change vs cycle 0]
CGGCTA,0.246 ± 0.00516,0.375 ± 0.0584,–
CAGGGC,0.185 ± 0.0225,0.31 ± 0.0787,–
ACGCGA,0.245 ± 0.0174,0.365 ± 0.0478,–
GCAGAC,0.369 ± 0.0281,0.48 ± 0.0825,–
CGCGGC,0.0238 ± 0.000376,0.0986 ± 0.055,–
AGCTCG,0.347 ± 0.0155,0.487 ± 0.0527,–
GCCACC,0.153 ± 0.0112,0.282 ± 0.0759,–
GCAGCC,0.112 ± 0.0161,0.221 ± 0.0775,–
GCCTCC,0.209 ± 0.0253,0.334 ± 0.0802,–
CTCAAA,–,1.2 ± 0.0463,1.09 ± 0.0723
ACGCCA,0.244 ± 0.0178,0.368 ± 0.0567,–
AGAATA,2.17 ± 0.0929,1.84 ± 0.188,–
AATACG,–,1.1 ± 0.0362,1.06 ± 0.0521
CTCGCC,0.139 ± 0.00418,0.273 ± 0.0725,–
CGGACA,0.354 ± 0.00613,0.472 ± 0.0628,–
CGCGTC,0.112 ± 0.0164,0.207 ± 0.0615,–
AAAACT,–,1.57 ± 0.146,1.7 ± 0.107
GCGGGA,0.149 ± 0.0162,0.256 ± 0.0688,–
AGCGCC,0.0655 ± 0.00477,0.179 ± 0.0733,–
CCGCTC,0.151 ± 0.0178,0.273 ± 0.0659,–
CCTGGC,0.162 ± 0.00687,0.281 ± 0.075,–
AGGATG,–,1.04 ± 0.0274,0.903 ± 0.0399
GCTTTA,–,1.11 ± 0.0337,0.998 ± 0.0694
GCCCCA,0.158 ± 0.0152,0.275 ± 0.0854,–
AAACCT,–,1.34 ± 0.0704,1.23 ± 0.0691
CGAGCA,0.299 ± 0.00719,0.447 ± 0.0658,–
CGGCAC,0.0866 ± 0.0073,0.207 ± 0.0784,–
CGACAG,0.332 ± 0.0161,0.469 ± 0.0472,–
